# ALOX12 inh – blocks human arachidonate 12S-lipoxygenase | P18054 | purified 12hLO, xylenol orange hydroperoxide absorbance | Potency, µM (doses to about 108 µM), for inactives: at the top dose activity change, negative = inhibition, usual class: inhibitors | hit rate 1.1% among 580,000; further: potency means the concentration at half of the fitted maximal effect
# Target sequence (P18054 whole entry, looked up): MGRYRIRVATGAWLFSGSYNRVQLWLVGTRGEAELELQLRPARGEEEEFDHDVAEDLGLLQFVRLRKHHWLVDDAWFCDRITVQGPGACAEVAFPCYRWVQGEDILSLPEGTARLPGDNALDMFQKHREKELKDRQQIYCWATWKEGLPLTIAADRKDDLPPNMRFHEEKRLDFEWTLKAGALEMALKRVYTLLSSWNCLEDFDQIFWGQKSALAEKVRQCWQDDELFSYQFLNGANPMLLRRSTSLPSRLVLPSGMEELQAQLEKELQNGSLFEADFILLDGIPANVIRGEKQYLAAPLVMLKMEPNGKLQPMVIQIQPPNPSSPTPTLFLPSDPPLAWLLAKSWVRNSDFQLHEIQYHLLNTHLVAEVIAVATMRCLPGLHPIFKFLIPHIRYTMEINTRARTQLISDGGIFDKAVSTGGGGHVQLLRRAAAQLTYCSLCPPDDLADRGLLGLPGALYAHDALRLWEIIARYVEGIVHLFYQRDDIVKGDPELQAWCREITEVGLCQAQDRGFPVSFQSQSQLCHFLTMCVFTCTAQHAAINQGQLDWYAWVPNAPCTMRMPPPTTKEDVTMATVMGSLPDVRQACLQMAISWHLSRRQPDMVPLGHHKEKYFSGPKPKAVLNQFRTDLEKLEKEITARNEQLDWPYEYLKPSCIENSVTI
#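 Purified human 12hLO (150 nM final) in 25 mM Hepes, 0.01% Triton X-100, pH 7.0 was preincubated 15 min at room temperature with compound. Then 40 uM arachidonic acid was added, 30 min. Hydroperoxide was read by Fe-XO absorbance ratio 573/405 nm.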
# HT1080NT lethal – kills 2HG-producing HT-1080-NT fibrosarcoma cells; HT-1080-NT fibrosarcoma viability, CellTiter-Glo ATP luminescence, 48 h; Potency, µM (titrated, usually from 46.1 µM), without a hit: at the highest dose activity, negative = less viability, usual class: cytotoxic; hit rate 1.6% among 360,000; AID 686970;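 further: NT is the 2HG producing partner of a matched IDH1 knockdown line; potency means the concentration at half of the fitted maximal effect; 0% = DMSO-treated cells and -100% = media-only wells without cells; nearly all actives have a fitted effect of over 55% in size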
#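 Luminescent CellTiter-Glo readout after 48 hours of compound exposure at 37 degrees C defined viability of HT-1080-NT cells. Activity was normalized to DMSO wells and cell-free media wells; concentration-response curves were fitted and assigned curve classes.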
# IL-1B inflam inh – inhibitors of inflammasome signaling (IL-1 beta secretion); THP-1 LPS/ATP IL-1B secretion, AlphaLISA, 16 h; stronger effect = lower value; hit rate 4.7% among 360,000; AID 743279; activity change, % at 57.5 µM; in the data active means activity change below about -50%; inconclusive means mostly about -30% to -49%
#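 THP-1 cells pretreated 1 hr with compounds (up to 57.5 uM final), then stimulated with LPS (250 ng/mL final) plus ATP (1.25 mM final); secreted IL-1B measured by AlphaLISA after 16 hr, decreased signal indicating inhibition.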
# TDP1 cell CPT – DT40-hTDP1 cell growth loss with CPT | chicken DT40 Tdp1-/-;hTDP1 cells + 20 nM CPT, ATP luminescence, 48 h | Potency, µM (series often up to 46.2 µM), without a hit: at the highest dose activity change, negative = growth inhibition, usual class: inhibitors | hit rate 12% among 420,000 | AID 686979; further: potency means the concentration at half of the fitted maximal effect; nearly all actives have a fitted effect of over 55% in size
#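 Cell growth measured by CellTiter-Glo luminescence after a minimum 48 h, 37 C compound exposure with 20 nM CPT in Tdp1-knockout DT40 cells stably expressing hTDP1, seeded 400/well; qHTS titration format.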
# HT1080 IDH1KD tx – toxicity to HT-1080 IDH1 knockdown cells (counter line); hit rate 2% among 360,000; Potency, µM (doses to about 46.1 µM), for the others: top-dose activity, negative = toxicity, usual class: cytotoxic; HT-1080 IDH1 knockdown viability, ATP luminescence, 48 h;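 further: potency means the concentration at half of the fitted maximal effect; 0% = DMSO wells and -100% = cell-free medium wells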
#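 IDH1KD HT-1080 cells, 750/well, RPMI + 5% FBS; compound pinned after 2 h settling; 48 h, 37 °C; CellTiter-Glo luminescence; % activity normalised to DMSO and no-cell wells; curves fitted, classed by r2 and efficacy.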
# TDP1 cell noCPT – qHTS for Inhibitors of human tyrosyl-DNA phosphodiesterase 1 (TDP1): qHTS in cells in absence of CPT. DT40 Tdp1-/- hTDP1 cells, no CPT, ATP luminescence, 48 h. Potency, µM (doses to about 46.2 µM), for the others: at the highest dose activity change, negative = growth inhibition, actives largely listed as inhibitors. hit rate 15% among 420,000; further: potency means the concentration at half of the fitted maximal effect; nearly all actives have a fitted effect of over 55% in size
#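 Chicken DT40 Tdp1-/- cells stably complemented with human TDP1 were seeded at 400 cells/well with DMSO in place of 20 nM camptothecin. After compound pinning, cells grew at least 48 hr at 37 °C; viability read by CellTiter-Glo luminescence.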
# Numbers without * were called inactive; ? = inconclusive; · = not tested or not shown; [ ] = remark or other dose. The entries come from a sample that favours hits as a whole. Unless noted, the call rests on the fitted dose curve; in most records, active means well fitted curve in the direction sought with a large enough effect; inconclusive means small, poorly fitted or top-dose-only effect, or another doubt; inactive means no such curve, though single readings can be large; an effect the other way counts as inactive or inconclusive. Unless noted, on the % scale 0 is the no-effect control and ±100 the full control effect.
SMILES,ALOX12 inh,HT1080NT lethal,IL-1B inflam inh,TDP1 cell CPT,HT1080 IDH1KD tx,TDP1 cell noCPT
COc1ccc(OCC(O)Cn2c(Nc3ccccc3)nc3c2c(=O)n(C)c(=O)n3C)cc1 (centres undefined),?,8%,-4,1%,7%,-14%
O=[N+]([O-])c1cc(Cl)cc2cccnc12,-8%,·,·,·,·,·
Cc1nc(C)n(CC(=O)N2CCCC(C(=O)c3ccc(Cl)cc3C)C2)n1 (centres undefined),-9%,-1%,5,0.41µM*,-3%,18µM*
O=C(NC(=S)Nc1ccccc1N1CCOCC1)c1cccc([N+](=O)[O-])c1,408%,-1%,21,-19%,-22%,-28%
CC1CCN(C(=O)C2CCN(c3nc4ccccc4nc3OC(C)C)CC2)CC1,-9%,·,·,·,·,·
O=C(CSc1nc2c([nH]c3ccccc32)c(=O)n1-c1ccc(Cl)cc1)N1CCCC1,0%,·,·,-6%,·,-1%
COc1cc(C=C2Cc3ccccc3C2=O)cc(OC)c1OC,-6%,0%,17,16µM*,-9%,8.2µM*
Cc1ccc2nc(-c3ccco3)c(CC3CCCCC3)n2c1,·,?,-17,13µM*,?,10µM*
C=CS(=O)(=O)c1sc(Cl)c(N2CCOCC2)c1[N+](=O)[O-],?,?,-112*,1.6µM*,10µM*,2.9µM*
COc1ccc(N2CCN(C(=O)CN3C(=O)NC(c4ccc(OC)cc4)(c4ccc(OC)cc4)C3=O)CC2)cc1,-6%,-5%,0,?,0%,?
CCN(CC)CCCC(C)Nc1nccc2cccc(Cl)c12 (centres undefined),?,-30%,-7,?,-25%,?
Cc1ccc(/C=C(\NC(=O)c2ccc(C)cc2)c2nc(=S)[nH][nH]2)cc1,20µM*,-11%,-11,15µM*,-15%,?
N#Cc1ccc(NC(=O)Nc2ccc(Cl)cc2)cc1,99%,15µM*,-110*,2.9µM*,?,3.7µM*
COc1cc(/C=C(/C(=O)O)c2ccc(-c3ccccc3)cc2)cc(OC)c1OC,-8%,?,33,?,9.2µM*,?
CCCOc1ccc(N2C(=O)CC(SC(=N)N3N=C(c4ccccc4)CC3c3ccccc3)C2=O)cc1 (centres undefined),-13%,11%,0,18µM*,-1%,18µM*
CCc1cccc(CC)c1NC(=O)CO/N=C/c1ccccc1O,-20%,·,·,·,·,·
CC(=O)Oc1ccccc1C1=NN(C(=O)/C=C/c2ccccc2)C(c2ccccc2)C1 (centres undefined),-4%,-28%,-15,?,-29%,18µM*
CCn1cc(S(=O)(=O)N2CCCC(c3nnnn3-c3ccccc3)C2)cn1 (centres undefined),13%,·,·,·,·,·
COCC1CN(C)CC12CCN(Cc1ccsc1)CC2 (centres undefined),57%,·,·,·,·,·
O=C(CSc1nnc2c(Cl)cc(C(F)(F)F)cn12)N(Cc1ccccc1)Cc1ccccc1,8%,-26%,-29,-74%,-7%,21µM*
Cn1cc(CN2CCOCCNC(=O)CC2)c2ccccc21,125%,·,·,·,·,·
c1cnc2ccc(C(c3nnnn3C3CCCC3)N3CCN(c4nc5ccccc5s4)CC3)cc2c1 (centres undefined),0%,-4%,-53*,?,-11%,?
CC(C)(C)c1cc(C(=O)Nc2ccc(F)cc2)n(Cc2ccc(F)cc2)n1,1%,?,?,?,?,21µM*
O=C1/C(=C\c2ccco2)SC(=S)N1c1ccccc1,?,-1%,-13,5%,-27%,?
CCc1ccc([C@@H]2CC=C(C(=O)O)[C@H](c3ccc(C(C)(C)C)cc3)N2S(=O)(=O)c2ccc(C)cc2)cc1,-69%,-29%,14,?,?,?

# Bioassay records as filed in PubChem.
